Data published in PubChem BioAssay (NCI).
The panel holds about 79,000 compounds, 15% with a hit somewhere; the sample as a whole holds those more often. A number with no mark means an inactive call. Calls of active or inactive are those of the source. No stated cut-off is given here; in the data, active means growth inhibition above about 70%; inactive means the rest.

Test: NCI Yeast Anticancer Drug Screen. Data for the mlh1 rad18 strain (AID 175)
Settings: S. cerevisiae mlh1 rad18 strain growth inhibition; at 50.0 µM (retest, dose inferred, filed as 5.0); hits give high values
Summary of the method: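 Test agents were incubated with a yeast strain of defined genotype (DNA damage repair defect). Inhibition of growth was derived by comparison with vehicle-exposed cultures.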
For `CCS(=O)(=O)c1ccc(/C=C/C=N/NC(=S)NCC(C)C)cc1`, the growth inhibition was 43%.
With `CCC(=O)Oc1c(Cl)cc(Cl)c2ccccc12` the growth inhibition was 77% (active).
`COc1cc2c3c(cccc3c1)C(=O)N(CCN(C)C)C2=O` gave a growth inhibition of 55%.
For `CN(C)c1ccc(C(C#N)=C(C#N)C#N)cc1`, the growth inhibition was 76% (active).
With `O=C(CCCN1CCC2(CC1)CC(=O)N(N1CCCCCC1)C2=O)c1ccc(F)cc1` the growth inhibition was 56%.
For `O=C1C2C(C(=O)N1c1ccc(OCc3ccccc3)cc1)C1c3ccccc3C2C2CCCCN21` (configuration not stated), the growth inhibition was 69%.
In the case of `CCN(CC)CCC(=O)c1ccc(Oc2ccc(F)cc2)cc1`, the growth inhibition is reported as 93% (active).
In the case of `O=Nc1c(NO)ccc2nn(-c3ccccc3)nc12`, the growth inhibition is reported as 98% (active).
In the case of `CC(=O)SCCC[Si](C)(C)CCCSC(C)=O`, the growth inhibition is reported as 58%.
For `O=C(O)C1CCCCC1c1c2ccc(=O)c(O)c-2oc2c(O)c(O)ccc12` (configuration not stated), the growth inhibition was 84% (active).
For `Cc1ccc(NN(NC(=O)OC(C)C)C(=O)OC(C)C)cc1`, the growth inhibition was 62%.
In the case of `O=C1c2ccccc2C(=O)c2cc(CBr)ccc21`, the growth inhibition is reported as 92% (active).
`Cc1c(C(Cc2ccccc2N(C)C(=O)/C=C\C(=O)O)c2c[nH]c3ccccc23)c2ccccc2n1C` (configuration not stated) gave a growth inhibition of -9%.
In the case of `CC(C)/C(Cl)=N\OC(=O)Nc1ccc(F)cc1`, the growth inhibition is reported as 54%.
With `O=C1OC(=O)C2CCCC3CCCC1C32` (configuration not stated) the growth inhibition was 98% (active).
With `CCOC(=O)C(NC(=O)c1ccccc1)(N1CCN(c2cc3c(cc2F)c(=O)c(C(=O)O)cn3C2CC2)CC1)C(F)(F)F` (configuration not stated) the growth inhibition was 12%.
With `COc1ccc(NC(=S)N/N=C(\c2ccccc2)c2ccccn2)cc1` the growth inhibition was 90% (active).
